According to the OligoGym collection:
Note: reference of the scale not given here.

The sequences below were run against PLB1 (assay: pooled miR-30 sensor sort-seq; sequence = guide strand). Details: shRNA.
Sequence TTATCTTCCAGTCTTCCTGAAA has a sensor-assay potency score (higher = more potent) of -0.752.
ATACTGTGTGGTGACATCGGGG showed a sensor-assay potency score (higher = more potent) of -1.03.
For TTGATCTTGTTTTCAAACTTAT, the sensor-assay potency score (higher = more potent) was -0.907.
TACAGATTCGAATCTGTGCAGT was tested, and the sensor-assay potency score (higher = more potent) was -0.43.
TCTATGATCATCTTTCATCTTC showed a sensor-assay potency score (higher = more potent) of 0.303.
Sequence TACTGTGTGGTGACATCGGGGA has a sensor-assay potency score (higher = more potent) of 0.115.
With TATTGTTCCAGAGAGCACTGGC the sensor-assay potency score (higher = more potent) was 0.63.
Work on TAGTGGACCAGATCATTGCAGA yielded a sensor-assay potency score (higher = more potent) of -0.927.
Work on TTGTTGGAGGTAGTCTTGCGGC yielded a sensor-assay potency score (higher = more potent) of -0.878.
Sequence TTGAAAGTCAAGTTGCAGGTTC has a sensor-assay potency score (higher = more potent) of 0.551.
TAAGGTGGTCACATTCTCCAGG was tested, and the sensor-assay potency score (higher = more potent) was 0.024.
With TATTATCTTCCAGTCTTCCTGA the sensor-assay potency score (higher = more potent) was 0.718.

These sequences were tested against PLCB3 in the same assay as above. Details: shRNA.
Sequence TTGTATTCCACAAACTCCATGG has a sensor-assay potency score (higher = more potent) of -0.418.
AAGAACACTGTGTTCACCGGGT was tested, and the sensor-assay potency score (higher = more potent) was 0.656.
Sequence TTTGATGAACTTACTCCCGCGC has a sensor-assay potency score (higher = more potent) of 0.0652.
Sequence TATTCCACAAACTCCATGGGGC has a sensor-assay potency score (higher = more potent) of -0.0487.
With TTCGATGTAGTTGACAAGCGTG the sensor-assay potency score (higher = more potent) was -0.63.
For TTGCGCAGGAAGGTGTTCCGGG, the sensor-assay potency score (higher = more potent) was -0.298.
For TTGTCTGCTGAGAACATCTTCA, the sensor-assay potency score (higher = more potent) was -0.392.
ATGAAGTTCAAGAACACTGTGT was tested, and the sensor-assay potency score (higher = more potent) was 0.354.
Sequence TTCGTTGAGTCTCGGGTCGCGT has a sensor-assay potency score (higher = more potent) of -0.421.
TTGAATAGCTCCTCAGACCAGA gave a sensor-assay potency score (higher = more potent) of -0.311.
For TACTTTTCGATGAGCAGCCGGG, the sensor-assay potency score (higher = more potent) was -0.993.
Work on TAGTTGGAGGAGTCCACGCGGG yielded a sensor-assay potency score (higher = more potent) of -1.09.
